# Laboratory results from PubChem BioAssay (NCI).
# Compounds without any hit were thinned out: in the full panel of roughly 83,000, 20% have a hit.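 Activity criterion: percent growth below 10, measured after cells in 96-well plates were exposed to a single compound concentration for 48 hours.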 A number with no mark means an inactive call. Activity calls are given as the source filed them.
# Legend:
# Assay in all cases: NCI-60 one-dose screen, 48 h (100 = growth as untreated, 0 = no growth, -100 = all killed)
# Details in all cases: 10 µM unless noted
# SR leukemia = system: SR leukemia
# RPMI-8226 leukemia = system: RPMI-8226 leukemia
# OVCAR-8 ovarian = system: OVCAR-8 ovarian
# OVCAR-4 ovarian = system: OVCAR-4 ovarian
# SK-OV-3 ovarian = system: SK-OV-3 ovarian
# IGROV1 ovarian = system: IGROV1 ovarian
# OVCAR-3 ovarian = system: OVCAR-3 ovarian
# HS 578T breast = system: HS 578T breast
# NCI/ADR-RES ovarian = system: NCI/ADR-RES ovarian
# T-47D breast = system: T-47D breast
# BT-549 breast = system: BT-549 breast
# MDA-MB-435 melanoma = system: MDA-MB-435 melanoma
# SW-620 colon = system: SW-620 colon
# MCF7 breast = system: MCF7 breast
# HCT-116 colon = system: HCT-116 colon
# HCC-2998 colon = system: HCC-2998 colon
# KM12 colon = system: KM12 colon
# OVCAR-5 ovarian = system: OVCAR-5 ovarian
SMILES,growth (SR leukemia),growth (RPMI-8226 leukemia),growth (OVCAR-8 ovarian),growth (OVCAR-4 ovarian),growth (SK-OV-3 ovarian),growth (IGROV1 ovarian),growth (OVCAR-3 ovarian),growth (HS 578T breast),growth (NCI/ADR-RES ovarian),growth (T-47D breast),growth (BT-549 breast),growth (MDA-MB-435 melanoma),growth (SW-620 colon),growth (MCF7 breast),growth (HCT-116 colon),growth (HCC-2998 colon),growth (KM12 colon),growth (OVCAR-5 ovarian)
COc1ccc(-c2c(N)n[nH]c2-c2cc(OC)c3c(c2)OCCO3)cc1,-6.97% (active),74.7%,83.5%,101%,90.2%,85.9%,76.2%,86.2%,63.8%,66.1%,74.4%,-24.1% (active),48%,57.6%,57.2%,75%,40.4%,
CC(C)OC(=O)N1CCOCC1,109%,107%,95.6%,95.5%,98.1%,,115%,97.5%,108%,,101%,117%,95.4%,100%,102%,104%,100%,
O=C(/C=C/c1cc(-c2ccc3c(c2)OCO3)n[nH]1)c1ccc2c(c1)OCO2,44.5%,56.6%,86.9%,71.3%,109%,91.6%,90.7%,95.2%,102%,,88%,99.7%,93.8%,84.8%,92.7%,106%,94.6%,
COc1cccc(CC(C)=C(c2ccc(OCCN(C)C)cc2)c2ccc(OCCN(C)C)cc2)c1,-17% (active),-31.1% (active),-2.71% (active),,70.2%,8.66% (active),-17.8% (active),42.4%,19%,-72.7% (active),72.2%,,-61.6% (active),-55.7% (active),-74.3% (active),-15.3% (active),-1.23% (active),21.2%
CC(C)CSc1nc(NN)c(C#N)c(-c2ccccc2)n1,109%,100%,,86.9%,100%,103%,91%,95.7%,92.3%,87%,96.2%,101%,99.3%,88.2%,95.7%,95%,81.3%,104%
C/C=C(\C)C(C(=O)NC1CCCCC1)N(C(=O)C1CCc2cc(F)ccc2O1)c1ccc(Cl)cc1 (stereo unspecified),111%,100%,98.3%,,98.4%,103%,111%,94.7%,97.2%,95.2%,98.3%,,103%,99.1%,103%,94.9%,111%,103%
COc1cccc(CC(C)=C(c2ccc(OCCN3CCCCC3)cc2)c2ccc(OCCN3CCCCC3)cc2)c1,-41.2% (active),-45.8% (active),,-49% (active),76.9%,-10.5% (active),-40.7% (active),-50% (active),-13.3% (active),-42.4% (active),44.6%,-96.6% (active),-71.2% (active),-81.4% (active),-64.7% (active),-68.8% (active),-30.9% (active),24%
COc1ccc(-c2cnnn2-c2nonc2-n2cccc2)cc1OC,-4.66% (active),52.2%,66.5%,90.6%,61.8%,62.4%,30.2%,82.5%,18.3%,45.3%,60.1%,-36.9% (active),27%,30.4%,35.6%,62%,31.7%,
CN1CCN(Cc2ccc(NC(=O)c3cncc(C#Cc4cnc(N)c5ccncc45)c3)cc2C(F)(F)F)CC1,20.6%,18.5%,,25.5%,-12.1% (active),4.51% (active),35.2%,-0.418% (active),71.8%,43.2%,49.2%,9.96% (active),3.27% (active),35.6%,8.86% (active),33%,9.68% (active),9.45% (active)
CN(C)CCN1C(=O)c2ccc3c4c(ccc(c24)C1=O)C(=O)N(CCN=C=S)C3=O,-39.7% (active),-45% (active),-88.7% (active),-94.3% (active),-97% (active),-64.3% (active),-96.5% (active),-6.37% (active),-57.3% (active),-54.5% (active),-87.5% (active),-90.9% (active),-68.1% (active),,-71.9% (active),-87.4% (active),-93% (active),
COC(=O)C1CCCN1C(=O)[C@@H]1CCCN1C(=O)[C@H](Cc1c[nH]c2ccccc12)NC(=S)Nc1cc(C(F)(F)F)cc(C(F)(F)F)c1 (stereo partly specified),0.677% (active),36.6%,42.7%,61.1%,87.4%,47.1%,57.2%,65.4%,52.6%,49.8%,70.3%,45%,69.9%,38.8%,37.3%,15%,25.2%,
CCN(CC)CCCC(C)Nc1c2ccc(Cl)cc2nc2cc(OC)c(OC)cc12 (stereo unspecified),-14.2% (active),-33% (active),,-30.7% (active),40.5%,24.3%,34.4%,44.2%,28.8%,61.9%,55.3%,-81.8% (active),-25.2% (active),0.0607% (active),-42.5% (active),18.1%,8.52% (active),50.9%
Cc1cc(C(C)(C)C)ccc1S,93.4%,104%,111%,99.2%,105%,109%,111%,101%,112%,91.6%,105%,111%,98.4%,86.4%,103%,112%,112%,
COc1ccc(-c2c(-c3cc(OC)c4c(c3)OCO4)noc2N)cc1,-7.43% (active),23.8%,9.5% (active),34.4%,4.02% (active),14.6%,-47.3% (active),28%,13.8%,37.3%,20.7%,-38.9% (active),21%,14.2%,6.02% (active),15.8%,3.59% (active),
CCN(CC)CCC(CNc1c2ccc(Cl)cc2nc2ccc(OC)cc12)c1ccccc1 (stereo unspecified),-6.4% (active),-23.6% (active),-15.1% (active),,35.3%,-10.5% (active),-30.5% (active),-27.6% (active),-1.8% (active),-58.8% (active),,-80.4% (active),,-38.6% (active),-36% (active),-72% (active),-24.1% (active),-9.48% (active)
COc1ccc(CNCCCN2C(=O)c3ccc4c5c(ccc(c35)C2=O)C(=O)N(CCCNCCCCNCCCN)C4=O)c(OC)c1OC,6.04% (active),39.7%,4.39% (active),-48.3% (active),51.7%,-4.4% (active),3.29% (active),73.1%,60.7%,-44.4% (active),60.4%,-39.1% (active),10.8%,-19.7% (active),6.94% (active),,21.2%,
COc1ccc2c(c1)OC1=C(C(=O)OC1)C2c1cc(OC)c2c(c1)OCO2 (stereo unspecified),-7% (active),28.3%,20.2%,39.8%,8.55% (active),21.1%,-51.3% (active),14.9%,13.6%,52.1%,26%,-22.5% (active),,15%,10%,14.9%,1.61% (active),
COc1cc(C2C3=C(COC3=O)Nc3cc4c(cc32)OCO4)cc2c1OCO2 (stereo unspecified),-0.432% (active),21.9%,14.3%,51.9%,12.8%,23.6%,-45.3% (active),14.6%,9.84% (active),51.9%,25.4%,-20.4% (active),17.1%,13.9%,6.83% (active),8.39% (active),1.28% (active),
